# Screening data deposited in PubChem by National Center for Advancing Translational Sciences (NCATS).
# The list is not random: actives were taken first. Their share in the collection is about 11%.
# NIH3T3 tox – cytotoxic compounds in NIH 3T3 cells; NIH 3T3 viability, CellTiter-Glo ATP luminescence, 48-72 h; Potency, µM (series often up to 96.7 µM), without a hit: at the highest dose activity change, negative = cytotoxicity, most hits filed as inhibitors; actives 4.3% (n = 94,000); note: nearly all actives have a fitted effect of over 55% in size
#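 Cytotoxicity is measured as loss of cellular ATP: NIH 3T3 cells (400/well) are exposed to compound for 48 or 72 hr at 37 °C, then CellTiter-Glo luminescence is imaged after 10 min at room temperature.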
# NPR1 antag – antagonists of human natriuretic peptide receptor Npr1. P16066. HEK293 hNpr1 GloSensor cGMP, ANP-stimulated luminescence. Potency, µM (doses to about 46.3 µM), inactives show at the top dose activity change, negative = inhibition, usual class: inhibitors. actives 1.6% (n = 76,000). AID 1347048; calls by dose curve; note: nearly all actives have a fitted effect of over 60% in size
# Target sequence (P16066 whole entry, looked up): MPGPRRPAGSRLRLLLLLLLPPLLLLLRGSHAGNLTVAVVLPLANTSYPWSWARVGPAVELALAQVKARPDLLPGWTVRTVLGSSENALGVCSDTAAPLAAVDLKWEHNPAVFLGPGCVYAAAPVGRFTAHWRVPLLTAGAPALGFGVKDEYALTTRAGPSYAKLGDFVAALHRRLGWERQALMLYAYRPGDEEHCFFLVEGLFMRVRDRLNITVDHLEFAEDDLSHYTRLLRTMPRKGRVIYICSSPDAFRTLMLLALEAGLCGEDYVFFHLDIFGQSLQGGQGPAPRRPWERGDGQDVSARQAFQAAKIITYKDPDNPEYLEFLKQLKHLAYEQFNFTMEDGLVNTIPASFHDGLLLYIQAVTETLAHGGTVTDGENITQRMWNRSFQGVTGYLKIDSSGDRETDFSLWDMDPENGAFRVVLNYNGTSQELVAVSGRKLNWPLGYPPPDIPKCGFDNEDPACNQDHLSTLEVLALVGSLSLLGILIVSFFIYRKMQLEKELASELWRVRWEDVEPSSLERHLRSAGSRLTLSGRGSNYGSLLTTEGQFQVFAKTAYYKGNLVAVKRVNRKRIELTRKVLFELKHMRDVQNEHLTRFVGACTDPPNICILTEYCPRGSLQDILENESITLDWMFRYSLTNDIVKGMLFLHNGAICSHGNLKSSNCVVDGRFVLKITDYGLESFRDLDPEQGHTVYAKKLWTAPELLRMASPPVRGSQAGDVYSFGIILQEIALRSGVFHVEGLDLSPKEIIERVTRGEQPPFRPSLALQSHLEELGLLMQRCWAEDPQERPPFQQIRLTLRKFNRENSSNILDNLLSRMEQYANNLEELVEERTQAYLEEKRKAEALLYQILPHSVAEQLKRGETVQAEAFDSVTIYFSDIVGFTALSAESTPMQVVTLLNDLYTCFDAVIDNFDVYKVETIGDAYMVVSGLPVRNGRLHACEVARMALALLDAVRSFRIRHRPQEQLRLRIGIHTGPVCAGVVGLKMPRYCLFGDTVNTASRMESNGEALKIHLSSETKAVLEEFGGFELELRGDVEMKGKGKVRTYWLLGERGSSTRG
#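 Compound pre-incubated 30 min at room temperature on GloSensor-loaded HEK293 cells stably carrying hNpr1 and the pGS-40F cGMP biosensor. Stimulation uses hNppA at 0.1 nM final; luminescence is taken at baseline and 20 min post-agonist.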
# Luciferase inh – Photinus pyralis luciferase inhibition | P08659 | purified P. pyralis luciferase, luminescence, biochemical | Potency, µM (top dose mostly 115 µM), most hits filed as inhibitors | actives 2.5% (n = 76,000) | AID 1347043; note: nearly all actives have a fitted effect of over 65% in size
#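 Luminescence read by CCD imager after adding enzyme (10nM final) to wells holding compound, titrated in qHTS. Substrates 10uM each D-luciferin and ATP; buffer 50mM Tris acetate pH 7.5, 10mM Mg acetate, Tween-20, BSA.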
# HEK cytotox – cytotoxic compounds in HEK 293 cells. HEK 293 viability, ATP luminescence (CellTiter-Glo), 48-72 h. actives 6.6% (n = 94,000). Potency, µM (highest dose often 115 µM), for the others: at the top dose activity change, negative = cytotoxicity, hits mostly inhibitors; note: nearly all actives have a fitted effect of over 60% in size
#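 ATP-coupled CellTiter-Glo luminescence served as viability read-out, recorded 10 min after reagent addition at room temperature. HEK 293 cells, 250 cells/well, had been incubated with pintool-transferred compound for 48 or 72 hr at 37 degree Celsius.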
# * hit, by the source's call; i = inactive; ? = inconclusive; nt = no result shown; [ ] = another dose, or the depositor's remark. Unless noted, calls come from the whole dose curve; as a rule, active = well fitted curve in the direction sought with a large enough effect; inconclusive = small, poorly fitted or top-dose-only effect, or another doubt; inactive = no such curve, though single readings can be large; an effect the other way counts as inactive or inconclusive. % is set by controls: 0 for no effect and ±100 for the full control effect; potency is the fitted concentration of half-maximal effect.
SMILES,NIH3T3 tox,NPR1 antag,Luciferase inh,HEK cytotox
C[S+](=O)([O-])c1cccc(-c2nnc3ccc(C(=O)NCCc4ccc(Cl)cc4)cn23)c1,-19.7%,nt,nt,-17.0%
O=C(NCCCn1ccnc1)c1ccc(C2CCCNC2)cc1 (stereo not given),i,3.9%,i,0.5%
COc1ccc(CNC(=O)C[C@@H]2CCNC[C@@H]2Cc2cc(CN(C)Cc3ccccc3)on2)cc1,-20.2%,-2.9%,i,39.8µM*
O=C(CN1C(=O)C(c2ccccc2)=NC12CCCC2)Nc1ccc(C(F)(F)F)cc1,?,?,i,44.7µM*
Cc1ccc(C2Cn3nnc(C(=O)N4CCC(C(=O)NCc5cc(F)cc(F)c5)CC4)c3CO2)cc1 (stereo not given),i,-0.6%,15.8µM*,-6.0%
O=C(CC(c1ccc(Cl)cc1)c1c[nH]c2ccc([N+](=O)[O-])cc12)N1CCOCC1 (stereo not given),?,?,i,39.8µM*
O=C(NC1CCCC1)c1csc(N2CCN(c3cccc(Cl)c3)CC2)n1,?,-18.8%,i,35.5µM*
O=C(C1CC1)N1CCC2(CC1)CC(N(Cc1ccc(F)cc1)C1CC1)CCO2 (stereo not given),-27.0%,15.4%,i,?
COc1cccc(-c2ccccc2NC(=O)C2CCN(Cc3cc(F)ccc3F)CC2)c1,?,?,i,22.4µM*
COc1ccc(Nc2ccnc(N3CCCC(C(=O)NCc4ccc(F)cc4)C3)n2)cc1 (stereo not given),28.2µM*,nt,nt,?
Cc1nn(-c2ccccc2)c2c1C(C1CC1)N(C1CCN(C(=O)NC3CCCC3)C1)C2=O (stereo not given),?,nt,nt,44.7µM*
CN(C)c1cccc(-c2cnc(Nc3ccncc3)c3c2CCO3)c1,50.1µM*,-12.8%[70.6 µM],i,56.2µM*
CCc1nn(-c2ccc(F)cc2)c(Oc2ccccc2)c1CCC(=O)NCC1CCCO1 (stereo not given),31.6µM*,?,i,39.8µM*
CC1CCN(C(=O)c2csc(N3CCN(c4ccc(Cl)cc4)CC3)n2)CC1,?,?,i,?
Cc1ccc(CN(C)C(=O)CC(c2ccccc2)c2ccc3c(c2)OCO3)o1 (stereo not given),?,-7.2%,i,?
COC(=O)[C@@H]1Cc2c([nH]c3ccccc23)[C@H]2C[C@@H](NCCCn3ccnc3)C[C@@H](c3cccc(Cl)c3)N21,17.8µM*,-12.0%,i,28.2µM*
Cc1cnc(CC2CCCN(C(=O)C3(c4ccccc4)CC3)C2)n1Cc1ccc(F)cc1 (stereo not given),?,-3.4%,i,?
Cc1cc(C)cc(C(=O)N2c3ccccc3CC2c2nc(C3CC3)no2)c1 (stereo not given),?,-19.6%,i,?
O=C(CCC[C@@H]1[C@H]2CCCN3CCC[C@@H](CN1C(=O)CCc1ccccc1)[C@@H]23)N1CCOCC1,i,-2.5%,i,2.2%
COc1ncccc1-c1cc2c(ccn2Cc2ccncc2)c(N2CCOCC2)n1,?,-9.2%[70.6 µM],i,-30.0%[172 µM]
O=C(CCc1ccccc1)Nc1cnc(-c2cccnc2)nc1,-1.6%,-14.8%,i,?
O=C1Nc2ccccc2CC12CCCCN2Cc1ccc(F)cc1 (stereo not given),?,-1.7%[70.6 µM],i,79.4µM*
O=C(C1CN(c2ccc(Cl)cc2)C(=O)N1)N1CCN(Cc2ccccc2)CC1 (stereo not given),?,0.0%,i,25.1µM*
CCCNC(=O)N1CCCC(Cc2ncc(C)n2Cc2ccccc2)C1 (stereo not given),-3.6%,4.0%,i,?
CS(=O)(=O)N1CCCC1c1noc(CCC(=O)NC2CC2)n1 (stereo not given),-4.6%,-2.0%,i,-1.9%
SMILES,NIH3T3 tox,NPR1 antag,Luciferase inh,HEK cytotox
COc1ccc(C2(C(=O)NCCC3CCN(C(=O)Nc4ccc(C)cc4)CC3)CC2)cc1,?,-3.7%,i,?
c1cc(-c2cc3c(ccn3Cc3ccncc3)c(N3CCOCC3)n2)c2cn[nH]c2c1,14.1µM*,-17.7%[70.6 µM],i,89.1µM*
CC(C)(Oc1nn(Cc2cccc(Cl)c2)c2ccccc12)C(=O)NCc1ccncc1,31.6µM*,?,i,?
COc1ccc2c(c1)c(CN1CCc3nn(C)c(=O)n3CC1)cn2C,?,-7.7%,i,?
CN1CCC(N2CCC(O)(c3csc(CN4CCc5ccccc5C4)n3)CC2)CC1,56.2µM*,4.2%[70.6 µM],i,39.8µM*
O=C(NC1C[C@H]2CC[C@@H](C1)N2C(=O)Cc1ccc(Cl)cc1)c1ccncc1 (stereo not given in full),-11.2%,-7.5%,i,-19.3%
